This is an account of results in ChEMBL document CHEMBL3433997, “St. Jude Leishmania screening dataset” (2016).

Common to all, as to assay type: functional
The target of experiment [1] is Solute carrier family 2, facilitated glucose transporter member 1 (Homo sapiens) (UniProt P11166). As to the kind of experiment: ST_JUDE_LEISH: Cytotoxicity at 2uM final concentration against transgenic Leishmania Mexicana promastigotes LmGLUT1 that are glucose transport deficient and complemented with the human glucose transporter GLUT1. Activity is measured by DNA content using SYBR green in vitro.

Experiment [2] concerns the target Hexose transporter 1 (Plasmodium falciparum) (UniProt O97467). As to the kind of experiment: ST_JUDE_LEISH: Cytotoxicity at 2uM final concentration against transgenic Leishmania Mexicana promastigotes LmPfHT that are glucose transport deficient and complemented with the Plasmodium falciparum hexose transporter. Activity is measured by DNA content using SYBR green in vitro.

Experiment [3] deals with Glucose transporter (Leishmania mexicana) (UniProt O61059). As to the kind of experiment: ST_JUDE_LEISH: Cytotoxicity at 2uM final concentration against transgenic Leishmania Mexicana promastigotes LmGT2 that are glucose transport deficient and complemented with the L. Mexicana glucose transporter 2. Activity is measured by DNA content using SYBR green in vitro.

Chain of Solute carrier family 2, facilitated glucose transporter member 1 (Homo sapiens) (P11166 whole entry): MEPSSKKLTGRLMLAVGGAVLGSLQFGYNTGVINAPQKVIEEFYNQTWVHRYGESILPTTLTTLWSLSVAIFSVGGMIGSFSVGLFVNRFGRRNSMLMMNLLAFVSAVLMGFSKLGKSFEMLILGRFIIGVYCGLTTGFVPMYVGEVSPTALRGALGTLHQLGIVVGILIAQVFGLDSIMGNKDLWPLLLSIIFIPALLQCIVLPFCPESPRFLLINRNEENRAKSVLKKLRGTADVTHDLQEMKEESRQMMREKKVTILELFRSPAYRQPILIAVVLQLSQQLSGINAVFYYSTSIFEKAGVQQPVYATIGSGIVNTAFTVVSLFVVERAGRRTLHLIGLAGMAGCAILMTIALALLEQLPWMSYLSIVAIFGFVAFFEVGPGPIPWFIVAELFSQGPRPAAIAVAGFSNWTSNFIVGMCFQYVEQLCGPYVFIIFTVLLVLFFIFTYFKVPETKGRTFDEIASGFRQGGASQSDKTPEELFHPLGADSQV

For `Oc1ccccc1CN(CCCN(Cc1ccccn1)Cc1ccccc1O)Cc1ccccn1`, the inhibition in experiment [1] was 4.2%; in experiment [2], 3.15%; in experiment [3] it was 4.96%.

Take `COc1cccc(-c2ccc3ccnc(N)c3c2)c1`: the inhibition in experiment [1] stood at 4.14%; in experiment [2] it was 4.24%; in experiment [3], 2.03%.

As to `COc1ccc2nc3cc(Cl)ccc3c(Nc3ccc(O)c(CNC(C)C)c3)c2c1`, the inhibition is 0.29% in experiment [1], 0.43% in experiment [2] and 2.23% in experiment [3].

Take `CC(CNC1CCN(CCn2c(=O)ccc3ccc(F)cc32)CC1)c1ccccc1` (stereo unspecified): the inhibition is -1.82% in experiment [1], -1.07% in experiment [2] and -0.24% in experiment [3].

In the case of `O=C(Cc1cccc2ccccc12)NC1CCN(c2ccnc3cc(Cl)ccc23)C1` (stereo unspecified), the inhibition in experiment [1] is -2.29%; in experiment [2] it was -1.67%; in experiment [3], -0.88%.

Regarding `Cc1cccn2c(=O)c3cc(C(=O)NCCN4CCOCC4)c(=N)n(CCc4ccccc4)c3nc12`, the figures for the inhibition in experiment [1], in experiment [2] and in experiment [3] were -0.34%, 2.09% and 0.41%, respectively.

With `Cc1n[nH]c2cc(Nc3nccc(Nc4ccc(Oc5ccccc5)cc4)n3)ccc12`, the inhibition in experiment [1] was 11.3%; in experiment [2] it was 7.61%; in experiment [3], 6.15%.

Regarding `Cn1nc(-c2ccccc2F)c2cc(C(=O)NC3CCN(Cc4ccccc4)CC3)sc21`, the inhibition was -0.18% in experiment [1], -1.6% in experiment [2] and -1.7% in experiment [3].

Regarding `CN(C)CCOc1cc(NC(=O)Nc2cccc3c(-c4ccncc4)cccc23)ccc1I`, the inhibition in experiment [1] was determined as 4.55%; in experiment [2], 3.67%; in experiment [3], 4.12%.

Take `Cc1cccc2nc(-c3cccc(-c4ccc(CN5CCN(CCO)CC5)cc4)c3)[nH]c12`: the inhibition is 2.28% in experiment [1], 0.97% in experiment [2] and -0.97% in experiment [3].

Take `COc1cccc(C(NC(=O)c2ccccc2)c2ccc3cccnc3c2O)c1` (stereo unspecified): the inhibition was -0.96% in experiment [1], 2.16% in experiment [2] and -1.64% in experiment [3].

In the case of `Cc1ccc(Nc2nc(C)cc(N3CCN(CCc4ccccc4)CC3)n2)cc1`, the inhibition is 3.08% in experiment [1], 3.31% in experiment [2] and -1.99% in experiment [3].

`Cc1ccc(F)c(OCC2CCN(c3ccc(C(=O)NC4CC4)cn3)CC2)c1`: the inhibition in experiment [1] is 3.7%; in experiment [2], 2.89%; in experiment [3], -1.65%.

Consider `CC(C)CNC(=S)N1CCCN(c2nc3ccc(Cl)cc3s2)CC1`, for which the inhibition in experiment [1] was 3.18%; in experiment [2], 2.71%; in experiment [3] it was 0.2%.

For `Nc1nc(N)c2c(ccc3nn(C4CCCC4)cc32)n1`, the inhibition in experiment [1] is 10.1%; in experiment [2], 9.8%; in experiment [3], 5.28%.

For the compound `CN1CCCC1CNS(=O)(=O)c1ccc(C(=O)NCC2CC2)cc1` (stereo unspecified), the inhibition in experiment [1] worked out at 1.51%; in experiment [2], 2.45%; in experiment [3] it was 1.36%.

Regarding `Oc1c(Cl)cc(Nc2nccc(Nc3ccc(Oc4ccccc4)cc3)n2)cc1Cl`, the figures for the inhibition in experiment [1], in experiment [2] and in experiment [3] were 4.19%, 4.44% and 1.16%, respectively.

In the case of `CC(=O)Nc1cccc(C(=O)Nc2cccc(-c3ccc(-c4nc5cccc(C)c5[nH]4)s3)c2)c1`, the inhibition in experiment [1] is 3.54%; in experiment [2], 1.14%; in experiment [3], 0.43%.

Regarding `COc1cc2nc(N3CCC(CNCc4ccc(-c5ccc(C(F)(F)F)cc5)cc4)CC3)nc(N)c2cc1OC`, the figures for the inhibition in experiment [1], in experiment [2] and in experiment [3] were 106%, 107% and 110%, respectively.

For `O=[N+]([O-])c1cccc(S(=O)(=O)N2CCN(CC(O)COc3ccc(-c4ccccc4)cc3)CC2)c1` (stereo unspecified), the inhibition in experiment [1] came to 1.04%; in experiment [2], 1.75%; in experiment [3], 4.46%.

Regarding `COc1cccc(NC(=O)Nc2ccc(-c3oc(C(=O)NCC(c4ccccc4)N(C)C)cc3-c3ccncc3)cc2)c1` (stereo unspecified), the results for the inhibition in experiment [1], in experiment [2] and in experiment [3] were 5.08%, 3.73% and 3.18%, respectively.

For `CSc1ccc(CN2CCC(NC(=O)c3ccc(-c4cccc(C(F)(F)F)c4)s3)CC2)cc1`, the inhibition in experiment [1] is 3.18%; in experiment [2], 0.48%; in experiment [3], 3.3%.

For `Cc1cc(CN2CC[C@H](NC(=O)c3ccc(Cl)c(Cl)c3)C2)ccc1OCCN1CCCC1`, the values for the inhibition in experiment [1], in experiment [2] and in experiment [3] were -1.05%, 1.81% and -2.1%, respectively.

`O=C(/C=C/c1ccc(Cl)c(Cl)c1)N1CCC(CCCN2CCC(c3c[nH]c4ccc(O)cc34)CC2)CC1`: the figures for the inhibition in experiment [1], in experiment [2] and in experiment [3] were 25.3%, 17.4% and 14%, respectively.

As to `Cc1nc2nc(N)nc(N)c2c(C)c1Cc1ccc(C(F)(F)F)cc1`, the figures for the inhibition in experiment [1], in experiment [2] and in experiment [3] were 32.9%, 38.8% and 28.9%, respectively.

Turning to `Fc1cccc(Cn2ncc3cc(Nc4ncnc5sc(C#Cc6ncc[nH]6)cc45)ccc32)c1`, the inhibition in experiment [1] is -0.74%; in experiment [2] it was 1.74%; in experiment [3], -0.29%.

Consider `CC(C)CCN1CCCN(Cc2ccc(C(=O)Nc3ccc(F)c(F)c3)cc2)CC1`, for which the inhibition stood at 4.12% in experiment [1], 4.65% in experiment [2] and 4.14% in experiment [3].

On to `CCN(CC)CCN(Cc1ccc(-c2ccc(Cl)s2)cc1)C(=O)Cn1c(CCc2cccc(F)c2F)nc(=O)c2ccccc21`, for which the inhibition in experiment [1] was 3.75%; in experiment [2] it was 3.7%; in experiment [3] it was 2.15%.

For the compound `COc1ccccc1Cn1ccnc1SCC(=O)Nc1cccc(C(F)(F)F)c1`, the inhibition was 0.58% in experiment [1], 0.38% in experiment [2] and -0.75% in experiment [3].

Regarding `O=C(NCCNc1ccnc2cc(Cl)ccc12)c1ccccc1F`, the inhibition was -1.91% in experiment [1], 1.06% in experiment [2] and -0.19% in experiment [3].

Consider `CCOc1ccccc1C1CCN(CCCCNC(=O)c2ccc(NC(=O)c3ccc(Cl)cc3)cc2)CC1`, for which the inhibition was 10.6% in experiment [1], 7.51% in experiment [2] and 10.8% in experiment [3].

With `COC(=O)c1ccc(NC(=O)Nc2cccc(CCNCc3ccccc3)c2)cc1`, the inhibition was -0.06% in experiment [1], -0.8% in experiment [2] and -1.41% in experiment [3].

As for `Cc1cccc2nc(-c3cccc(-c4ccc(CNCCNC(=O)c5ccnn5C)cc4)c3)[nH]c12`, the inhibition was -1.64% in experiment [1], 0.67% in experiment [2] and -2.92% in experiment [3].

As for `COc1ccc(CCN(C)CCOc2ccc(NC(=O)c3cc(SC)cc4c(=O)c5ccccc5[nH]c34)cc2)cc1OC`, the values for the inhibition in experiment [1], in experiment [2] and in experiment [3] were 4.06%, 3.15% and 2.82%, respectively.

Consider `CCCCCCn1c(Sc2ccc(C#N)c([N+](=O)[O-])c2)nnc1-c1ccc(Cl)cc1`, for which the inhibition in experiment [1] amounted to 5.74%; in experiment [2], 7.85%; in experiment [3], 2.57%.

For the compound `c1cc(C2=NC3CCCCC3N2)ccc1OCCCCCOc1ccc(C2=NC3CCCCC3N2)cc1` (stereo unspecified), the inhibition is 2.83% in experiment [1], 5.62% in experiment [2] and 1.28% in experiment [3].

On to `FC(F)(F)c1ccc2[nH]c(-c3ccc(-c4cccc(CN5CCCCC5)c4)cc3)nc2c1`, for which the inhibition in experiment [1] is 2.89%; in experiment [2], 2.01%; in experiment [3] it was 0.4%.
